Records with an inconclusive call do not appear. Calls of active or inactive are those of the source. Unless noted, the call rests on the fitted dose curve; in most records, active means well fitted curve in the direction sought with a large enough effect; inconclusive means small, poorly fitted or top-dose-only effect, or another doubt; inactive means no such curve, though single readings can be large; an effect the other way counts as inactive or inconclusive.
Legend:
[1] = target: Cytochrome P450 1A2 (Homo sapiens) (UniProt P05177); assay: p450-cyp1a2 (AID 410; calls by dose curve; further: potency means the concentration at half of the fitted maximal effect)
Summary of the method: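 Read-out is luminescence from luciferin produced by CYP1A2 demethylation of Luciferin-ME (100uM, at Km). Detection reagent stopped the 60 min NADPH-dependent reaction; signals were normalized to 57 uM furafylline.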

[2] = target: Glucocorticoid receptor (Homo sapiens) (UniProt P04150); assay: GR-GFP Redistribution (AID 450;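 active means compounds whose dose series gives a full or clear partial fitted curve of increased nuclear translocation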; further: potency means the concentration at half of the fitted maximal effect)
[3] = target: Glucocorticoid receptor (Homo sapiens) (UniProt P04150); assay: GR-EFC Redistribution (AID 451; calls by dose curve; further: potency means the concentration at half of the fitted maximal effect); details: CHO-K1 GR-EFC translocation, beta-gal luminescence, 2 h
Summary of the method: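 Translocation of GR-ED fusion to nuclear EA restores b-gal, read by luminescence after 1 h room-temperature detection. Engineered CHO-K1 biosensor cells, 1,000/well, exposed 2 h at 37 C to titrations up to 46 uM final.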

[4] = target: Mitogen-activated protein kinase 10 (Mus musculus) (UniProt Q61831); assay: JNK3 AlphaScreen Assay (AID 530; active means well fitted curve in either direction with a large enough effect, not every such curve was filed as active;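 further: kinase came from lysate of stimulated human HepG2 cells; signal reports phosphorylation of biotinylated GST-cJun 1-79 at Ser73 with 10 µM ATP; on the % scale 0 is the no-effect control and ±100 the full control effect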)
Summary of the method: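 Kinase buffer: 20 mM Tris-HCl pH 7.6, 10 mM MgCl2, 1 mM DTT, 0.1 mM Na3VO4, 0.01% Tween-20; ATP 10 uM. Substrate biotin-GST-cJun(1-79), enzyme from activated HepG2 lysates. Detection by Ser73 phospho-antibody AlphaScreen.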

[5] = target: ATP-dependent 6-phosphofructokinase (Trypanosoma brucei brucei) (UniProt O15648); assay: qHTS Assay to Find Inhibitors of T. brucei phosphofructokinase: hit validation (AID 492961);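 further: luminescence reports ADP formed as PFK phosphorylates fructose-6-phosphate with ATP; on the % scale 0 is the no-effect control and ±100 the full control effect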
Summary of the method: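 In this biochemical qHTS validation, titrated compounds were tested against 1.25 nM PFK with 0.1 mM ATP and 0.5 mM F6P. Percent activity came from controls lacking or containing enzyme.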

[6] = target: DNA dC->dU-editing enzyme APOBEC-3G (Homo sapiens) (UniProt Q9HC16); assay: qHTS for inhibitors of Vif-A3G interactions: Validation (AID 588379); further: 0% is about no effect
Summary of the method: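 Yellow fluorescence (Ex 488, Em 500-530) of Vif-coexpressing HeLa A3G-eYFP cells, scanned by Acumen cytometer, reports blocked A3G degradation. Cells plated at 700/well overnight at 37 deg C before compound addition, then a further overnight compound incubation at 37 deg C.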

[7] = target: Luciferin 4-monooxygenase (Photinus pyralis) (UniProt P08659); assay: Biochemical firefly luciferase enzyme assay for NPC (AID 624030);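 further: purified P. pyralis luciferase at 10 nM with luciferin and ATP substrate; 0% = DMSO and -100% = full luciferase inhibition by PTC124 control; nearly all actives have a fitted effect of over 70% in size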
Summary of the method: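 Direct inhibition of firefly luciferase enzyme (10 nM final, 50 mM Tris Acetate) assessed by luminescence within 5 minutes. Percent activity scaled between DMSO and PTC124 positive control, with concentration-effect curves classified by fit quality and response.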

[8] = S16 Schwann cell PMP22 intronic element firefly luciferase assay (AID 624032);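 further: plate controls were DMSO for no effect and PTC124 positive control mean for full effect; nearly all actives have a fitted effect of over 30% in size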
Summary of the method: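 Luciferase reporter of PMP22 intronic-element expression in stably transfected S16 rat Schwann cells, read by ONE-Glo luminescence after 24 h compound exposure at 37 C. Activity scaled between DMSO (0%) and positive-control PTC124; concentration-effect curves quality-classified.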

[9] = S16 Schwann cell PMP22 intronic element beta-lactamase assay (AID 624044; calls by dose curve;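 further: 0% = DMSO and -100% = potassium clavulanate positive control; nearly all actives have a fitted effect of over 15% in size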); details: S16 rat Schwann cells, PMP22 element beta-lactamase FRET, 24 h; ratio activity, negative = inhibition: at 38.3 µM (top of the series)
Summary of the method: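 Beta-lactamase reporter under a PMP22 intronic regulatory element in stable S16 rat Schwann cells; 24 h compound exposure. 460 nm blue signal normalized between DMSO (0%) and potassium clavulanate, with 535 nm FRET tracking viability; curves classed by r2 and response.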

[10] = tested on: 7G8; assay: qHTS profiling for inhibitors of Plasmodium falciparum proliferation (AID 504749); further: nearly all actives have a fitted effect of over 60% in size; further: potency means the concentration at half of the fitted maximal effect;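 on activity, negative = inhibition: 0% = DMSO vehicle and full inhibition = artemisinin control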; details: P. falciparum in erythrocytes, SYBR Green DNA, 72 h; series mostly up to 28.7 µM
Summary of the method: (§1)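 In a 72 h erythrocytic culture (37 C, humidified, 5% CO2) at 2.5% hematocrit and 0.3% starting parasitemia, compounds were tested; SYBR Green I in detergent lysis buffer stained parasite DNA overnight.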

[11] = tested on: AA1029; assay: as above; details: P. falciparum in erythrocytes, SYBR Green DNA, 72 h; series mostly up to 28.7 µM
Summary of the method: as §1

[12] = tested on: ATS95; assay: as above; details: P. falciparum in erythrocytes, SYBR Green DNA, 72 h; series mostly up to 28.7 µM
Summary of the method: as §1

[13] = tested on: C2A; assay: as above; details: P. falciparum in erythrocytes, SYBR Green DNA, 72 h; series mostly up to 28.7 µM
Summary of the method: as §1

[14] = tested on: CP252; assay: as above; details: P. falciparum in erythrocytes, SYBR Green DNA, 72 h; series mostly up to 28.7 µM
Summary of the method: as §1

[15] = tested on: CP262; assay: as above; details: P. falciparum in erythrocytes, SYBR Green DNA, 72 h; series mostly up to 28.7 µM
Summary of the method: as §1

[16] = tested on: ECU; assay: as above; details: P. falciparum in erythrocytes, SYBR Green DNA, 72 h; series mostly up to 28.7 µM
Summary of the method: as §1

[17] = tested on: JCK; assay: as above; details: P. falciparum in erythrocytes, SYBR Green DNA, 72 h; series mostly up to 28.7 µM
Summary of the method: as §1

[18] = tested on: PAD; assay: as above; details: P. falciparum in erythrocytes, SYBR Green DNA, 72 h; series mostly up to 28.7 µM
Summary of the method: as §1

[19] = tested on: PC15; assay: as above; details: P. falciparum in erythrocytes, SYBR Green DNA, 72 h; series mostly up to 28.7 µM
Summary of the method: as §1

[20] = tested on: PC49; assay: as above; details: P. falciparum in erythrocytes, SYBR Green DNA, 72 h; series mostly up to 28.7 µM
Summary of the method: as §1

[21] = tested on: SC27B; assay: as above; details: P. falciparum in erythrocytes, SYBR Green DNA, 72 h; series mostly up to 28.7 µM
Summary of the method: as §1

[22] = tested on: TAB113; assay: as above; details: P. falciparum in erythrocytes, SYBR Green DNA, 72 h; series mostly up to 28.7 µM
Summary of the method: as §1

[23] = Stat Signaling Pathway (AID 446; active means well fitted curve in either direction with a large enough effect, not every such curve was filed as active;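 further: ME-180 cervical cancer cells given 40 pM IL-6 alongside compound; SIE-controlled beta-lactamase reporter measured as 460/530 nm FRET emission ratio; on the % scale 0 is the no-effect control and ±100 the full control effect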); details: ME-180 (cervical carcinoma) SIE beta-lactamase reporter, IL-6 stimulated, 5 h; at 17.2 µM (top of the series) unless noted
Summary of the method: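 Overnight-plated ME-180 cells bearing a STAT Inducible Element beta-lactamase reporter; 5 h co-exposure to compound and 40 pM IL-6; values normalized to 300 pM IL-6 and 125 nM JAK inhibitor controls.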

[24] = target: 3',5'-cyclic-AMP phosphodiesterase 4B (Homo sapiens) (UniProt Q07343); assay: qHTS Assay for Inhibitors of PDE-IV (AID 607; active means well fitted activation curve with a large enough effect in the main read-out, with a control signal flat, not every such curve was filed as active; further: % of control where 0% means no effect)
Summary of the method: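 Live HEK293 cells with a modified cyclic nucleotide-gated (CNG) channel report intracellular cAMP via membrane-potential dye fluorescence (ex 535/em 590 nm). Endogenous PDE-IV was targeted. Compounds were tested at up to 22.9 uM final; RO 20-1724 100 uM served as control.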

Chain of Glucocorticoid receptor (Homo sapiens) (P04150 whole entry, looked up, the tested form may be a part): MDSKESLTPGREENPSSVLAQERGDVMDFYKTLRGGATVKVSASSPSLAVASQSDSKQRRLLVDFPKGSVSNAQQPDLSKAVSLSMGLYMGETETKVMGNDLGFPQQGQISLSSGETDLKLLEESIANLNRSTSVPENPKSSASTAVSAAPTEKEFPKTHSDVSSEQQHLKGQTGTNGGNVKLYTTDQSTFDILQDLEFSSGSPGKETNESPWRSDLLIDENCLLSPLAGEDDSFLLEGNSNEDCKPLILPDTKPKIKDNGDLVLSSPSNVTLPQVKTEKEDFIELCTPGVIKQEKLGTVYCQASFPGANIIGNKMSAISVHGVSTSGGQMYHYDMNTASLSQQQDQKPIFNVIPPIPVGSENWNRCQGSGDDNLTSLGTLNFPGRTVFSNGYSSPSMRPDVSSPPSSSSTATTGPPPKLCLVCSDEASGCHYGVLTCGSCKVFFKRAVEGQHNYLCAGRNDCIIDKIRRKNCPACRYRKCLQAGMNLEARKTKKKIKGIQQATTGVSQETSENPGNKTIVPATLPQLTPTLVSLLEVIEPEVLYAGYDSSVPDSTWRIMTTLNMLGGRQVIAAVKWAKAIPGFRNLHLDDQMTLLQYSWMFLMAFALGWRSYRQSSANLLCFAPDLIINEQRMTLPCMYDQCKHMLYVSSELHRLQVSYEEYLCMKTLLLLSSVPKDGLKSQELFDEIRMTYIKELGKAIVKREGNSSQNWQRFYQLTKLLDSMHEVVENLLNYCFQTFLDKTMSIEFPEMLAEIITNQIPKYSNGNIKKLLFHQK
Chain of Cytochrome P450 1A2 (Homo sapiens) (P05177 whole entry, looked up): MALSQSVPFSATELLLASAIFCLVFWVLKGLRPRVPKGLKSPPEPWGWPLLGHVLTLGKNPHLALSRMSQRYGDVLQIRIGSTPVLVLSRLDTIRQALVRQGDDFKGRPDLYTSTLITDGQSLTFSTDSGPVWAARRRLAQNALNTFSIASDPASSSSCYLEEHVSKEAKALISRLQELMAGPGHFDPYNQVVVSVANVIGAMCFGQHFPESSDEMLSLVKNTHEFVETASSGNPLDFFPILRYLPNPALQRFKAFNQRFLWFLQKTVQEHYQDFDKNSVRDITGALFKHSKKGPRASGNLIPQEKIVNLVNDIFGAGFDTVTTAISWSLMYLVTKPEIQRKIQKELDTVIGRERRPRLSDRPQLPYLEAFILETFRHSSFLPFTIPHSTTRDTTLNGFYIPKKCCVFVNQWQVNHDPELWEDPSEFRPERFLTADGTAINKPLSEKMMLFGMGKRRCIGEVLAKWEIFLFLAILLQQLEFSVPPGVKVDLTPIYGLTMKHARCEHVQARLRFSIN
Chain of ATP-dependent 6-phosphofructokinase (Trypanosoma brucei brucei) (O15648 whole entry, looked up): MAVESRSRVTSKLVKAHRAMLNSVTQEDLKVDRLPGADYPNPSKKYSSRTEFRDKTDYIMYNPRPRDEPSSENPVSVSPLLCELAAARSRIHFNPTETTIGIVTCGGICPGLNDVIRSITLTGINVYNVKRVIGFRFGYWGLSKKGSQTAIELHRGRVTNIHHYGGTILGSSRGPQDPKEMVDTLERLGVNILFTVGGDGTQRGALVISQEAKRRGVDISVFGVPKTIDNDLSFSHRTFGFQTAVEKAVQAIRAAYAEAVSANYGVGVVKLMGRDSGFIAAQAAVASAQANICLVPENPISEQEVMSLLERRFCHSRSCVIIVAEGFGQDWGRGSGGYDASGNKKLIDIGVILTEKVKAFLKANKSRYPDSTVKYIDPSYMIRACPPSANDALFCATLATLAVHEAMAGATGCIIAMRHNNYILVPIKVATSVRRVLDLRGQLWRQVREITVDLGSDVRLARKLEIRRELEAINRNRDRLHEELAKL
Chain of 3',5'-cyclic-AMP phosphodiesterase 4B (Homo sapiens) (Q07343 whole entry, looked up): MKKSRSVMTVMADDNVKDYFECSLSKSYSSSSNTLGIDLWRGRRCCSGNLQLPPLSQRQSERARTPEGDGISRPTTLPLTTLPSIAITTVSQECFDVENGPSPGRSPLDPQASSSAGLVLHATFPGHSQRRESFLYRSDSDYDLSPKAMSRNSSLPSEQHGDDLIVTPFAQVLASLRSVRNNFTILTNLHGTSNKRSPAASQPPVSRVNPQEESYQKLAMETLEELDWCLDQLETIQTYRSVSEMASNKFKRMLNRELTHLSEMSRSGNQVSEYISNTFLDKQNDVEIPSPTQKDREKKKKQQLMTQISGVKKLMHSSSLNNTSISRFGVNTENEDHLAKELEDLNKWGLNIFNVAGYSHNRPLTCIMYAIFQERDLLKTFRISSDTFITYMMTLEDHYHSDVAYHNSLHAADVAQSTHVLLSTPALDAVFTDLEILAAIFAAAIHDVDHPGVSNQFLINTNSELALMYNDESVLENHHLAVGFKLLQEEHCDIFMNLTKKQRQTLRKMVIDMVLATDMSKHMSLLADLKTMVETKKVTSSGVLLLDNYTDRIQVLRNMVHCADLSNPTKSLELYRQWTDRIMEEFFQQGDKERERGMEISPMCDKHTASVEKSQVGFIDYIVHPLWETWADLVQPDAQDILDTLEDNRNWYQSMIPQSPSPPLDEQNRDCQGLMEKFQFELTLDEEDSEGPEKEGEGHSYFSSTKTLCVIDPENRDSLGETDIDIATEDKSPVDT
Chain of DNA dC->dU-editing enzyme APOBEC-3G (Homo sapiens) (Q9HC16 whole entry, looked up): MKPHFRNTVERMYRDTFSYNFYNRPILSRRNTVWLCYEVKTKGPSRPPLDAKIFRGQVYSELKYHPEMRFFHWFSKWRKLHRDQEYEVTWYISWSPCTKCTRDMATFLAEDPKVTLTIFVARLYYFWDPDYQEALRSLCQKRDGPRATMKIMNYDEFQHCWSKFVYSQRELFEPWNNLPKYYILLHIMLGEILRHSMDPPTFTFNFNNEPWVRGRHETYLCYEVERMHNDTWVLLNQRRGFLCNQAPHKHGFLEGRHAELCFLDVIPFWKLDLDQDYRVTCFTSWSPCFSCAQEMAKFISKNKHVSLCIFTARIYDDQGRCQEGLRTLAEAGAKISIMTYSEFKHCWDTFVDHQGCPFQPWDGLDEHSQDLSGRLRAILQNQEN
Chain of Luciferin 4-monooxygenase (Photinus pyralis) (P08659 whole entry, looked up): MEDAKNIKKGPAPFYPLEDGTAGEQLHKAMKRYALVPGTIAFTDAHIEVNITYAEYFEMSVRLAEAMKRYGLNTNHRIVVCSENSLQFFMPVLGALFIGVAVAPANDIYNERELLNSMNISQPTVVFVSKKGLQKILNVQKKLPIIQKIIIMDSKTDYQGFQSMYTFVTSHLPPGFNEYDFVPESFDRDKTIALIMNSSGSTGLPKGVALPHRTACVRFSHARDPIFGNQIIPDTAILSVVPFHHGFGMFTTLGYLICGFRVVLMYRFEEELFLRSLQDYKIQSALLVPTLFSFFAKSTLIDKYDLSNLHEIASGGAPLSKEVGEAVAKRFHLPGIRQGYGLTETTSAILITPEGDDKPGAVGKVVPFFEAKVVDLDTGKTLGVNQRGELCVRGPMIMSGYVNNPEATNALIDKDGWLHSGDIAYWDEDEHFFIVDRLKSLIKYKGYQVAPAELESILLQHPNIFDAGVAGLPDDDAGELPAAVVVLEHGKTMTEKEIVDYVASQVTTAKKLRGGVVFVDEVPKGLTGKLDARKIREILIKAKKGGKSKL

CNc1cc(OC)c(C(=O)N[C@@H]2CCN(Cc3ccccc3)[C@H]2C)cc1Cl
active: Potency [1] 31.6 µM | Potency [10] 6.31 µM | Potency [11] 14.1 µM
inactive: Potency [2] > 46 µM | Potency [3] > 46 µM | Potency [4] | Potency [5] | outcome [6] | Potency [7] | Potency [8] | Potency [9] | Potency [12] | Potency [13] | Potency [14] | Potency [15] | Potency [16] | Potency [17] | Potency [18] | Potency [19] | Potency [20] | Potency [21] | Potency [22]

COc1cccc2c1C(=O)c1c(O)c3c(c(O)c1C2=O)C[C@](O)(C(=O)CO)C[C@H]3O[C@@H]1C[C@H](N)[C@H](O)[C@H](C)O1
inactive: Potency [1] | Potency [2] > 20.6 µM | Potency [3] > 20.6 µM | Potency [24]
active: activity, negative = inhibition [23] 92.4% [activator]

From PubChem BioAssay (NCATS)
